hcDAF-12 act: activators of H. contortus DAF-12 nuclear receptor | HEK293 hcDAF-12 lit1-tk-luc reporter, luminescence; 0% DMSO, 100% Δ7-dafachronic acid | activation, % at 6.8 µM | 370,000 tested, 1.4% active | AID 652067;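 active means activation above the mean of all tested compounds plus 3 SD, cut at about 5.5% in these data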;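 further: 100% = response to 3 µM Δ7-dafachronic acid high control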
DAX1 inh-1: inhibitors of DAX1 repression of SF-1 activated StAR promoter; HEK293T StAR-luciferase reporter, SF-1/DAX-1 repression relief; inhibition, % at 6.8 µM; 370,000 tested, 1.1% active; AID 652010;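 active means inhibition above the mean over all tested compounds plus 3 SD, cut at about 3.6% in these data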;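 further: 0% = DAX-1 cells with DMSO and 100% = cells lacking DAX-1 with DMSO; higher inhibition means more luminescence from relief of DAX-1 repression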
ssDAF12 agonist: activates DAF-12 receptor from parasite S. stercoralis; 370,000 tested, 1% active; activation, % at 6.8 µM; HEK293 ssDAF-12/GRIP1 lit1-tk-luc reporter, luminescence; % of 3 µM dafachronic acid response;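 active means activation above the mean over all tested compounds plus 3 SD, cut at about 0.9% in these data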;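 further: 0% = DMSO-only wells and 100% = 3 µM delta7-dafachronic acid wells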
hgDAF-12 ag: agonists of H. glycines DAF-12 nuclear receptor. HEK293 GAL4-hgDAF12 UAS-luciferase reporter, agonist luminescence; normalized to butyrate control. activation, % at 6.8 µM. 370,000 tested, 1.8% active;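 active means activation above a cutoff set at the mean of all screened compounds plus 3 SD, cut at about 10% in these data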;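 further: 0% = DMSO wells and 100% = sodium butyrate wells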
DAX1 inh-2: inhibitors of human orphan nuclear receptor DAX1 (NR0B1); HEK293 Gal4-DAX1 luciferase reporter, luminescence; inhibition, % at 6.75 µM; 340,000 tested, 0.99% active;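 active means inhibition above the mean over all tested compounds plus 3 SD, cut at about 4.2% in these data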;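 further: 0% = DAX1-transfected cells with DMSO and 100% = empty-vector control cells with DMSO; inhibition shows as a rise in luminescence from relieved DAX1 repression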
Target sequence (P51843 207-470 limits assumed): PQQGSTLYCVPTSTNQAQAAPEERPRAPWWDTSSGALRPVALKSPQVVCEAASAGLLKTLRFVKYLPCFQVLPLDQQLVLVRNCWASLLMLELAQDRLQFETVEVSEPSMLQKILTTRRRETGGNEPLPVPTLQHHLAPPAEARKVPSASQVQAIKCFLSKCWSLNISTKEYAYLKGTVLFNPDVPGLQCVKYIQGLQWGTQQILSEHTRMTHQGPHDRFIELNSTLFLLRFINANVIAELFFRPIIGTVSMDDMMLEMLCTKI
LXR ag: activates human LXR-beta, counter-screen for hcDAF-12 agonists | shares compounds with hcDAF-12 act | HEK293 Gal4-LXR tk-luc reporter, luminescence, 24 h; normalized: DMSO 0%, positive control 100% | activation, % at 6.8 µM | 3,400 tested, under 10 active;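 active means mean percent activation of the reporter above a cutoff set as the average over tested compounds plus their standard deviation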
Target sequence (P55055 whole entry, looked up, the tested form may be a part): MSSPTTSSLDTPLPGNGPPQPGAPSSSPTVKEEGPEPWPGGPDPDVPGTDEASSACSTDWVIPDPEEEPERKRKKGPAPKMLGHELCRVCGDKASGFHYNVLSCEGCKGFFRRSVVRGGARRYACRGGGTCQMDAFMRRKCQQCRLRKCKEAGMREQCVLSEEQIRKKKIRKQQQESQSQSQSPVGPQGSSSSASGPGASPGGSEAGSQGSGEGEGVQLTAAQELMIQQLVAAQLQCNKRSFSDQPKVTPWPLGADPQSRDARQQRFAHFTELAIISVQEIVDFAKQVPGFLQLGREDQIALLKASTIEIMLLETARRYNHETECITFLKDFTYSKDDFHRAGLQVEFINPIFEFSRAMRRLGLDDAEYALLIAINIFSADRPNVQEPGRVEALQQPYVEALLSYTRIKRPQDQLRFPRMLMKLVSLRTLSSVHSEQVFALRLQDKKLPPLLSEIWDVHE
hcDAF12 ag: confirmation of H. contortus DAF-12 agonists; activation, % at 6.8 µM; HEK293 hcDAF-12 lit1-tk-luc reporter, luminescence; % of Δ7-dafachronic acid response; shares compounds with hcDAF-12 act; 3,400 tested, 61% active;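 active means mean activation across triplicate tests above the threshold derived from the earlier primary screen, cut at about 5.5% in these data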;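 further: 0% = DMSO only wells and 100% = 3 µM Δ7-dafachronic acid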
* hit, by the source's call. In the library only some 4.1% were active in any assay of this set; here they are far more common.

How did O=[N+]([O-])c1cccc(/C(=N/N=C/c2ccccc2Br)C23CN4CN(CN(C4)C2)C3)c1 do in these assays?
hcDAF-12 act: -0.4; DAX1 inh-1: 0.2; ssDAF12 agonist: -0.8; hgDAF-12 ag: -1.3; DAX1 inh-2: -0.2

What do the screens show for `COC(=O)[C@@]12CCCCC3=C1N(CCC3)C(=O)[C@H]2CC(=O)NCCCCc1ccccc1`?
hcDAF-12 act: 0.1; DAX1 inh-1: 1.6; ssDAF12 agonist: -0.5; hgDAF-12 ag: 1.7

Results for COc1ccc(N2C(=O)C3CCCN3C2c2cccc(C)c2)cc1 (stereo unspecified) ?
hcDAF-12 act: 0.3; DAX1 inh-1: 0.3; ssDAF12 agonist: -1.1; hgDAF-12 ag: -1.7; DAX1 inh-2: 3.4

How did OCCCNc1c2ccccc2nc2ccccc12 do in these assays?
hcDAF-12 act: 19.9*; DAX1 inh-1: -0.3; ssDAF12 agonist: 2.3*; hgDAF-12 ag: 7.0; DAX1 inh-2: 0.2; LXR ag: 1.9; hcDAF12 ag: 28.5*

How did O=C(NCC(c1ccccc1)c1ccccc1)[C@H](Cc1ccccc1)NC1(C(=O)NC2CCCCC2)CCOCC1 do in these assays?
hcDAF-12 act: 0.8; ssDAF12 agonist: -1.4; hgDAF-12 ag: -0.4

Results for O=C(NC(=S)Nc1nc(-c2ccccc2)cs1)c1ccco1 ?
hcDAF-12 act: 7.0*; DAX1 inh-1: -0.1; ssDAF12 agonist: 0.0; hgDAF-12 ag: -1.3; DAX1 inh-2: 0.6; LXR ag: 0.0; hcDAF12 ag: 7.3*

What do the screens show for `O=C(Nc1ccc2c(c1)OCO2)c1ccc(Br)o1`?
hcDAF-12 act: 9.0*; DAX1 inh-1: 2.9; ssDAF12 agonist: 0.3; hgDAF-12 ag: 13.2*; DAX1 inh-2: 0.9; LXR ag: 0.2; hcDAF12 ag: 4.5

What do the screens show for `C[C@H]1Cn2nncc2Cn2c3ccccc3c(=O)n21`?
hcDAF-12 act: -1.8; DAX1 inh-1: -1.0; ssDAF12 agonist: -0.2; hgDAF-12 ag: -2.4

What do the screens show for `Cn1nc(-c2ccc(Cl)cc2)c2cc(C(=O)NCCCN3CCCC3)sc21`?
hcDAF-12 act: 9.5*; DAX1 inh-1: 0.8; ssDAF12 agonist: 0.2; hgDAF-12 ag: 6.3; DAX1 inh-2: 3.0; LXR ag: -0.1; hcDAF12 ag: 6.5*

What do the screens show for `CCOc1ccc(NC(=O)CC2C(=O)N(c3ccccc3)C(=O)N2CCc2cccs2)cc1` (stereo unspecified)?
hcDAF-12 act: -0.8; DAX1 inh-1: 0.0; ssDAF12 agonist: -1.8; hgDAF-12 ag: -3.5; DAX1 inh-2: -1.4

Results for CCCCNc1nnc(SCC(=O)c2c[nH]c3ccccc23)s1 ?
hcDAF-12 act: 11.6*; DAX1 inh-1: 0.6; ssDAF12 agonist: -0.2; hgDAF-12 ag: -1.2; DAX1 inh-2: 0.8; LXR ag: -0.1; hcDAF12 ag: 4.6

What do the screens show for `Clc1c(CSc2nc3ccccc3o2)nc2ccccn12`?
hcDAF-12 act: 7.0*; DAX1 inh-1: 4.2*; ssDAF12 agonist: 0.8; hgDAF-12 ag: 10.5*; DAX1 inh-2: 0.5; LXR ag: 1.2; hcDAF12 ag: 7.0*

How did FC(F)(F)c1nc2ccccc2c2nc3ccccc3n12 do in these assays?
hcDAF-12 act: 8.3*; DAX1 inh-1: -0.2; ssDAF12 agonist: -0.8; hgDAF-12 ag: 6.5; DAX1 inh-2: 1.8; LXR ag: -0.2; hcDAF12 ag: 3.2

What do the screens show for `NC(=O)c1c(N)[nH]c(C(=O)c2ccccc2)c1-c1ccc2ccccc2c1`?
hcDAF-12 act: -1.2; DAX1 inh-1: 0.7; ssDAF12 agonist: -1.7; hgDAF-12 ag: 1.4

How did Cc1cccc(-c2noc(-c3ccc(Cl)cc3[N+](=O)[O-])n2)c1 do in these assays?
hcDAF-12 act: 8.9*; DAX1 inh-1: 1.7; ssDAF12 agonist: -0.5; hgDAF-12 ag: 12.6*; DAX1 inh-2: 1.9; LXR ag: 1.8; hcDAF12 ag: 7.7*

What do the screens show for `O=C(CN1CCCCC1)NC(=O)NCc1ccccc1`?
hcDAF-12 act: -0.4; DAX1 inh-1: 0.3; ssDAF12 agonist: -0.8; hgDAF-12 ag: -1.7; DAX1 inh-2: 2.8

How did O=C(O)c1[nH]c2ccccc2c1C(c1cc(Br)ccc1O)c1c(C(=O)O)[nH]c2ccccc12 do in these assays?
hcDAF-12 act: 7.1*; DAX1 inh-1: -0.2; ssDAF12 agonist: 0.6; hgDAF-12 ag: 0.5; DAX1 inh-2: 0.6; LXR ag: -0.4; hcDAF12 ag: 3.0

What do the screens show for `Cc1ccc(-n2nnc(-c3cc4ccccc4n3C)n2)cc1`?
hcDAF-12 act: 9.7*; DAX1 inh-1: 1.5; ssDAF12 agonist: 1.0*; hgDAF-12 ag: 3.5; DAX1 inh-2: 2.5; LXR ag: 1.2; hcDAF12 ag: 12.9*

Results for COc1cc(C=C2C(=O)OC(C)(C)OC2=O)ccc1OCC(=O)Nc1ccccc1 ?
hcDAF-12 act: 7.1*; DAX1 inh-1: 1.0; ssDAF12 agonist: -0.3; hgDAF-12 ag: 7.7; DAX1 inh-2: 2.0; LXR ag: 0.1; hcDAF12 ag: 2.6

How did CC1(C)CC(=O)c2ccc(OCc3ccc([N+](=O)[O-])cc3)cc2O1 do in these assays?
hcDAF-12 act: 17.0*; DAX1 inh-1: 1.8; ssDAF12 agonist: 1.2*; hgDAF-12 ag: 10.2; LXR ag: 0.7; hcDAF12 ag: 10.7*

Results for Cc1nc(Nc2ccc(C(=O)O)cc2)nc(Nc2ccc(C(=O)O)cc2)c1[N+](=O)[O-] ?
hcDAF-12 act: -0.3; DAX1 inh-1: -0.5; ssDAF12 agonist: -1.6; hgDAF-12 ag: -0.9; DAX1 inh-2: 0.0

What do the screens show for `Cc1nn(-c2ccccc2)c2sc(C(=O)N3CCN(S(=O)(=O)c4ccc(Br)s4)CC3)cc12`?
hcDAF-12 act: 0.7; DAX1 inh-1: 2.5; ssDAF12 agonist: -0.6; hgDAF-12 ag: -0.8

Results for COc1ccc(OCc2cc(C(=O)N3CCC(OC)CC3)no2)c2ccccc12 ?
hcDAF-12 act: 7.8*; DAX1 inh-1: 3.8*; ssDAF12 agonist: 0.7; hgDAF-12 ag: 9.4; DAX1 inh-2: 2.7; LXR ag: 0.4; hcDAF12 ag: 6.4*

How did Cc1ccc(/C=C/c2nnc(-c3ccccc3)o2)cc1 do in these assays?
hcDAF-12 act: 7.3*; DAX1 inh-1: 2.1; ssDAF12 agonist: 1.7*; hgDAF-12 ag: 9.3; DAX1 inh-2: 0.7; LXR ag: 0.5; hcDAF12 ag: 3.4

Results for C#Cc1ccc2c(c1)COc1c3ccccc3nn1-2 ?
hcDAF-12 act: 11.2*; DAX1 inh-1: 3.1; ssDAF12 agonist: 1.8*; hgDAF-12 ag: 12.3*; DAX1 inh-2: 2.0; LXR ag: 1.6; hcDAF12 ag: 8.3*

What do the screens show for `C=CCN1C(=O)[C@@H](CC(=O)N2CCN(C(=O)C3CC3)CC2)[C@]2(C(=O)OCC)CCCCC/C=C/12`?
hcDAF-12 act: 0.7; DAX1 inh-1: -0.1; ssDAF12 agonist: -1.1; hgDAF-12 ag: -0.9
